Shn3 inh set2 – Schnurri-3 reporter inhibition in Clone20 osteoblasts | Clone20 osteoblast Shn3 3'UTR firefly luciferase, 24 h | inhibition, % at 12.5 µM | 360,000 tested, 0.52% active;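 active = mean inhibition of at least 75% with every replicate also reaching 75%; inconclusive = mean inhibition at least 75% but some replicate below; inactive = mean inhibition below 75%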;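 also: 0% = median of neutral control wells and 100% = pilot-screen positive control compound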
697 NFkB inh – inhibitors of the PMA/ionomycin-induced NF-kB reporter in 697 B cells | 697 B-cell NF-kB luciferase reporter, 16 h | inhibition, % at 4 µM | 330,000 tested, 0.33% active; in the data active = inhibition above about 35%
Gli-Sufu block – Gli-Sufu pathway antagonism | Sufu-KO-LIGHT fibroblasts, Gli luciferase reporter luminescence | inhibition, % at 5 µM | 340,000 tested, 0.74% active;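 active = inhibition above about 55%, limit read from the data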;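 also: 0% = DMSO-treated cells and 100% = wells with medium but no cells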
Mdm2-MdmX inh – disrupts the human Mdm2-MdmX interaction; O15151+Q00987; SaOS-2 split-luciferase Mdm2/MdmX complementation, luminescence; inhibition, % at 8 µM; 330,000 tested, 3% active; AID 485346;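 active = inhibition of at least 50% at 8 µM in the primary screen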
Jurkat NFkB inh – lowers PMA/ionomycin-induced NF-kB signal in Jurkat cells | inhibition, % at 4 µM | 330,000 tested, 0.53% active | PMA/ionomycin-induced NF-kB luciferase reporter, luminescence | AID 435003; in the data active = inhibition above about 50%
Mdm2 MdmX conf – confirmation of human Mdm2/MdmX interaction inhibitors | Mdm2-MdmX binding, luminescent assay | AID 489028 | shares compounds with Mdm2-MdmX inh | inhibition, % at 8 µM | 10,000 tested, 55% active; in the data active = inhibition above about 40%
FLuc counter – inhibits full-length luciferase, flagging false Mdm2/MdmX hits; shares compounds with Mdm2-MdmX inh; SaOS-2 full-length luciferase counterscreen, luminescence; inhibition, % at 8 µM; 6,200 tested, 77% active; AID 504607;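 active = mean inhibition at 8 µM reaching about 37%, which flags the compound as non-specific, limit read from the data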;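 also: p53-null SaOS-2 cells with luciferase driven by a doxycycline-inducible promoter; compound on cells about two nights before reading with doxycycline added after day one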
An asterisk follows results filed as active; ? = inconclusive; . = not tested or not shown. Only some compounds are listed: those with a hit (about 3.8% of all), similar ones and a draw of the others.

SMILES	Shn3 inh set2	697 NFkB inh	Gli-Sufu block	Mdm2-MdmX inh	Jurkat NFkB inh	Mdm2 MdmX conf	FLuc counter
COc1ccc(C(=O)NC(=S)Nc2nc(-c3ccc(OC)c(Br)c3)cs2)cc1Br	-10	-46	-3	21	-1	.	.
CCN1C[C@@H]2[C@@H]3C(=O)N(Cc4ccccc4)C(=O)[C@@H]3[C@](CC)(C1=O)N2C(=O)c1ccc(F)cc1	-2	.	-9	.	.	.	.
Cc1cc(C(=O)CSc2nnnn2-c2ccccc2)c(C)n1CCc1ccccc1	29	-6	0	26	15	.	.
COc1ccc(C(NC(C)=O)c2ccc3cccnc3c2O)c(OC)c1 (centres undefined)	90*	-27	55	74*	35	71*	31
CN(C)CCCn1c(SCC(=O)Nc2nc(-c3cccc(Br)c3)cs2)nc2ccccc2c1=O	-53	-5	15	100*	8	56*	115*
Cc1cc(NC(=O)c2cc(-c3cccs3)nc3ccccc23)no1	-1	-8	-10	51*	26	27	.
CCOc1ccc(NC(=O)NCCCn2c(C)nc3cc(C)c(C)cc32)cc1	52	8	14	23	8	.	.
COc1cccc(OCCn2cc(C(=O)c3ccco3)c3ccccc32)c1	15	-24	5	-12	-23	.	.
CC[C@@H](C(=O)[C@@H](C)[C@@H](O)[C@H](C)CCc1ccc(C)c(O)c1C(=O)O)[C@H]1O[C@](CC)([C@H]2CC[C@](O)(CC)[C@H](C)O2)C[C@@H]1C	92*	-103	82*	100*	22	71*	35
Cc1ccc(CNS(=O)(=O)c2ccc(CN3C(=O)c4cccnc4C3=O)s2)o1	-24	7	-10	31	5	.	.
CCCCC(=O)Nc1ccc(C(=O)Nc2ccc(S(=O)(=O)Nc3ccc(C)cc3)cc2)cc1	-3	-45	1	63*	8	39	41*
N#CC1=C(N)Oc2cc(N)ccc2C1c1ccc(F)cc1F (centres undefined)	4	-18	-18	59*	20	15	.
Cc1ccc2nc(-c3ccccn3)c(Nc3ccccc3C)n2c1	42	-8	0	86*	-9	75*	36
CC1(C(=O)NS(=O)(=O)c2ccc(F)cc2F)CCN1C(=O)c1cccc(F)c1 (centres undefined)	3	.	.	.	.	.	.
CCCCCCNC(=O)CNC(=S)N(Cc1cccs1)C1CCCCC1	1	2	45	-4	3	.	.
CC[n+]1c(/C=C(\C)Nc2ccccc2)sc2ccccc21	10	.	11	.	.	.	.
Cc1cc(NCc2ccccn2)n2nc(C)c(-c3ccccc3)c2n1	40	0	3	31	-6	.	.
Cc1nc2cc(NS(=O)(=O)c3ccc(Br)cc3)ccc2n1C	40	5	15	-14	2	.	.
COc1ccc(C(=O)N/N=C/c2sc3ccccc3c2O)cc1	54	.	17	.	.	.	.
CC(C)C(NC(=O)c1ccccc1F)C(=O)NCc1ccccc1 (centres undefined)	13	5	-18	17	4	.	.
CCC(Sc1nc(-c2ccccc2)cc(=O)[nH]1)C(=O)O (centres undefined)	-3	-15	5	9	-7	.	.
Oc1ccc(C[C@H]2CNCCN2CCC23CC4CC(CC(C4)C2)C3)cc1	-8	7	4	58*	12	17	.
CCN(C[C@H]1N[C@@](CC)(C(=O)OC)[C@H]2C(=O)N(C)C(=O)[C@@H]12)C(=O)Nc1ccc(Cl)cc1	-8	11	-13	19	4	.	.
Cc1ccc2c(c1)c1c(n2CC(O)CNC2CCCCC2)CCCC1 (centres undefined)	14	4	4	100*	12	46*	51*
Cc1onc(C(=O)N2CCC(Cc3ccccc3)CC2)c1[N+](=O)[O-]	-3	13	6	82*	-7	6	.
Cc1ccc(CNC(=O)CCS(=O)(=O)c2ccc3c(c2)CC(C)N3C(=O)C2CC2)cc1 (centres undefined)	24	-18	36	63*	42	49*	50*
Cc1ccc(OCC(=O)N/N=C\c2c(C)[nH]n(-c3ccccc3)c2=O)c([N+](=O)[O-])c1	68	-17	.	52*	-9	27	.
